Assay outcomes (PubChem)
This is a sample that favours compounds with a hit; in the whole collection about 1% have one here.
SSB-PriA inh: blocks PriA binding to SSB C-terminal tail. AlphaScreen SSBct-PriA binding, biotinylated peptide. inhibition, % at 33 µM. 0.6% of 430,000 active. AID 1272365; in the data active means inhibition mostly above about 37%, no sharp cut-off; inactive means mostly below about 20%;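 further: plate controls were negative control peptide for no effect and reference peptide for full effect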
ugtP null kill: compounds lethal to S. aureus RN4220 ugtP deletion mutant | AID 1259309 | 0.54% of 330,000 active | OD600 growth, 16 h | growth inhibition, % (test concentration not listed); in the data active means growth inhibition above about 68%;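 further: plate controls were untreated wells for no effect and antibiotic for full effect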
Mtb hypoxia inh: Mtb hypoxia fluorescent reporter inhibition. M. tuberculosis hypoxia-regulated fluorescent reporter, fluorescence. fluorescence inhibition, % (test concentration not listed). 0.1% of 300,000 active. AID 1159583; in the data active means fluorescence inhibition mostly above about 23%, no sharp cut-off; inactive means mostly below about 17%
Mtb bLac sens: beta-lactam sensitization of Mtb H37Rv. inhibition, % at 25 µM. 0.27% of 330,000 active. M. tuberculosis H37Rv growth with meropenem, percent inhibition; call rule not given here;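 further: growth measured after seven days incubation then overnight dye step; 0% = bacteria only wells and 100% = bacteria with antibiotic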
RN4220 kill: kills Staphylococcus aureus RN4220; S. aureus RN4220 growth, OD600, 16 h; inhibition, % (no concentration beside the values); 0.33% of 330,000 active; in the data active means inhibition above about 85%;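 further: plate controls were untreated cells for no effect and reference antibiotic for full effect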
Starred values were filed as active, the others as inactive; nt = no result given; ! = not active in a repeat.

SMILES	SSB-PriA inh	ugtP null kill	Mtb hypoxia inh	Mtb bLac sens	RN4220 kill
CN(C)CCN(C(=O)c1ccc2c(c1)OCCO2)c1nc2cc3c(cc2s1)OCO3	14	-1	-6	-4	-2
COc1ccc(NC(=O)c2c(-c3c(F)cccc3Cl)noc2C)cc1[N+](=O)[O-]	66*	nt	nt	nt	nt
Cc1ccc(C(=O)OCC(=O)NC2CCCC(C)C2C)cc1S(=O)(=O)N1CCCCC1 (stereo not given)	-9	-4	24*	3	2
O=C(CSc1nc2[nH]ncc2c(=O)n1-c1ccccc1)NCC1CCCO1 (stereo not given)	3	nt	nt	nt	nt
COc1ccccc1OCC#CCNC(=O)c1ccccc1C(F)(F)F	-1	nt	nt	nt	nt
CCc1ccc(S(=O)(=O)Nc2ccc3c(c2)N(CCC(C)C)C(=O)C(C)(C)CO3)s1	-7	nt	nt	nt	nt
O=c1c2c(-c3ccc([N+](=O)[O-])cc3)csc2nc2n1CCC2	-14	-4	36*	98	5
CCN(CC)c1ccc(/C=C2\C(=O)N(c3nnc(C)c(=O)[nH]3)N=C2C)cc1	78*	5	14	-1	9
Cc1ccc2c(c1)c1cccc3c1n2CCN3CCC(N)=O	58*	nt	nt	14	nt
CCc1cccc(CC)c1NC(=S)NCCc1c(C)[nH]c2ccc(C)cc12	9	5	3	2	6
N#Cc1nc(Cc2ccccc2)oc1NCc1ccccc1Cl	40*	-6	nt	-8	-8
CC1=C(C(=O)OCc2ccccc2)N2C(=O)[C@@H](NC(=O)COc3ccccc3)[C@H]2SC1	-8	8	0	37	11
Cc1nc2scc(-c3ccc(F)cc3)c2c(=O)n1/N=C\N(C)C	-8	nt	nt	nt	nt
CCOc1ccc(NC(=O)Nc2ccc(Br)cn2)cc1	82*	4	-5	2	2
CCCCCCCCCCSc1n[nH]c(N)n1	-1	84*	10	3	16
O=C(Nc1nnc(SCc2ccc(F)cc2)s1)c1ccccn1	78*	99*	6	nt	98*
COc1cc(CNc2ccc(C(=O)O)cc2)cc(Br)c1OCC(=O)NC(C)(C)C	-6	4	8	2	6
CCCCN=C[C@]12CCC(O)CC1(O)CCC1[C@@H]2CC[C@]2(C)[C@H](C3C=CC(=O)O3)CCC12O (stereo not given in full)	66*	3	0	-9	5
COc1ccc(NC(=O)CSc2nc3ccccc3n2-c2ccccc2)c([N+](=O)[O-])c1	42*	-16	7	-2	4
O=C(COc1ccc2ccccc2c1)N[C@@H](C(=O)O)c1ccc(O)cc1	40*	-3	-4	8	2
COc1cccc(-c2c(-c3cc(OC)cc(OC)c3)n(C)c3ccc(-c4cnc(OC)nc4)cc23)c1	-14	7	15	47	2
CCOc1ccc(-c2nc(C#N)c(N3CCCCC3)o2)cc1	94*	nt	nt	nt	nt
O=C(CN1CCN(c2ccccc2F)CC1)c1ccc(Cl)cc1	-4	nt	nt	nt	nt
CCCOc1nc(SCCC)nc2c1cnn2-c1ccccc1	-16	93*	-4	4	-5
Cc1nc2ccccc2n1N=Cc1ccc([N+](=O)[O-])o1	-6	100*	nt	nt	101*
SMILES	SSB-PriA inh	ugtP null kill	Mtb hypoxia inh	Mtb bLac sens	RN4220 kill
COc1ccc(-c2nc(N3CCCCCC3)sc2C(=O)c2ccccc2)cc1	-10	73	nt	11	0
O=[N+]([O-])c1ncccc1OCc1ccc(-c2ccccc2)cc1	-2	89*	-13	34	-1
O=C(Cn1cccn1)Nc1ccc(F)cc1	0	nt	nt	nt	nt
O=C(O)c1cc(-n2cccn2)ccn1	75*	nt	nt	nt	nt
CCCc1nnsc1C(=O)NCC#CCOc1ccccc1OC	-17	nt	nt	nt	nt
O=C(NCC(O)(c1ccccc1)C(F)(F)F)C1c2ccccc2Oc2ccccc21 (stereo not given)	-30	nt	nt	nt	nt
Cc1ccc2nc(Nc3ccc(Cl)cc3Cl)nc(-c3ccccc3)c2c1	-6	nt	nt	nt	nt
